For 14 compounds, composite z-score and z-score results are on record in PubChem BioAssay.

The subject of assay [1] is Plasmodium falciparum Sir2 (PF13_0152, Sir2A). Kind of assay: Plasmodium falciparum Sir2A binding compounds – biochemical, small-molecule microarray, 635 nm fluorescence, primary screen (AID 1098).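 Further: score merges spot fluorescence intensity with its signal-to-noise ratio.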 The following applies: fluorescence 635 nm, higher = more signal.
Assay [2] in a line: probe aDKK1 binding to arrayed compounds – biochemical, biotinylated probe, 635/667 nm fluorescence, primary screen (AID 1099).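 Further: score merges 667nm spot fluorescence with signal to noise across triplicate slides; reference of the scale not given here.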 The following applies: small-molecule microarray, higher = more signal.
Assay [3] in a line: probe aCHRDL2 binding to arrayed compounds – biochemical, biotinylated probe, 635/667 nm fluorescence, primary screen (AID 1100). The following applies: small-molecule microarray, higher = more signal.
Assay [4] in a line: change in splice reporter luminescence, either direction, cell-based, HEK293, spliceosome inhibition project, primary screen (AID 1101).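 Further: HEK293 cells carrying a splicing-competent luciferase reporter gene; test concentration not given here.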 The following applies: HEK293 splicing luciferase reporter, 24 h, higher = more signal, called active from +8 up or from −8 down. On the technique in general: A reporter such as luciferase makes a cellular process visible.
The target in assay [5] is Fibroblast growth factor 10 (Homo sapiens) (UniProt O15520). Kind of assay: compounds binding fibroblast growth factor 10 – biochemical, small-molecule microarray, 635 nm fluorescence, primary screen (AID 1102). The following applies: FGF10 binding, fluorescence 635 nm, higher = more signal.
For assay [6], the system named is glycogen synthase kinase-3 (GSK3A per assay name; protocol says GSK3B). Briefly: compounds binding glycogen synthase kinase-3 – biochemical, small-molecule microarray, 635 nm fluorescence, GSK3A, primary screen (AID 1103). Further: the record names both GSK3A and GSK3B. The following applies: fluorescence 635 nm, higher = more signal.
For assay [7], the target named is Epidermal growth factor receptor (Homo sapiens) (UniProt P00533). Briefly: compounds binding epidermal growth factor receptor – biochemical, small-molecule microarray, 635 nm fluorescence, primary screen (AID 1104).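 Further: score merges 667 nm emission intensity with spot signal to noise over triplicate slides.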 The following applies: EGFR binding, higher = more signal.
Assay [8] addresses Follistatin-related protein 3 (Homo sapiens) (UniProt O95633). Briefly: compounds binding follistatin-related protein 3 – biochemical, small-molecule microarray, 635 nm fluorescence, primary screen (AID 1105).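 Further: score merges emission near 667 nm and signal to noise per printed spot across three slides.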 The following applies: FSTL3 binding, higher = more signal.
Assay [9] addresses Dickkopf-related protein 1 (Homo sapiens) (UniProt O94907). Kind of assay: small molecules binding DKK1 protein – biochemical, small-molecule microarray, 635 nm fluorescence scan, primary screen (AID 1106).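 Further: score merges emission near 667 nm with signal to noise over three replicate slides.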 The following applies: higher = more signal.
The test system of assay [10] is Inhibin beta A chain (activin A). Kind of assay: small molecules binding activin A – biochemical, small-molecule microarray, 635 nm fluorescence scan, primary screen (AID 1107).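 Further: mouse activin A protein probed at 4.33 µg/mL on printed slides; score merges bound-protein fluorescence near 667 nm with spot signal-to-noise.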 The following applies: INHBA, higher = more signal.

SMILES strings stand for the structures. Active and inactive are the calls of the source.

Sequence of Epidermal growth factor receptor (Homo sapiens) (P00533 whole entry, looked up): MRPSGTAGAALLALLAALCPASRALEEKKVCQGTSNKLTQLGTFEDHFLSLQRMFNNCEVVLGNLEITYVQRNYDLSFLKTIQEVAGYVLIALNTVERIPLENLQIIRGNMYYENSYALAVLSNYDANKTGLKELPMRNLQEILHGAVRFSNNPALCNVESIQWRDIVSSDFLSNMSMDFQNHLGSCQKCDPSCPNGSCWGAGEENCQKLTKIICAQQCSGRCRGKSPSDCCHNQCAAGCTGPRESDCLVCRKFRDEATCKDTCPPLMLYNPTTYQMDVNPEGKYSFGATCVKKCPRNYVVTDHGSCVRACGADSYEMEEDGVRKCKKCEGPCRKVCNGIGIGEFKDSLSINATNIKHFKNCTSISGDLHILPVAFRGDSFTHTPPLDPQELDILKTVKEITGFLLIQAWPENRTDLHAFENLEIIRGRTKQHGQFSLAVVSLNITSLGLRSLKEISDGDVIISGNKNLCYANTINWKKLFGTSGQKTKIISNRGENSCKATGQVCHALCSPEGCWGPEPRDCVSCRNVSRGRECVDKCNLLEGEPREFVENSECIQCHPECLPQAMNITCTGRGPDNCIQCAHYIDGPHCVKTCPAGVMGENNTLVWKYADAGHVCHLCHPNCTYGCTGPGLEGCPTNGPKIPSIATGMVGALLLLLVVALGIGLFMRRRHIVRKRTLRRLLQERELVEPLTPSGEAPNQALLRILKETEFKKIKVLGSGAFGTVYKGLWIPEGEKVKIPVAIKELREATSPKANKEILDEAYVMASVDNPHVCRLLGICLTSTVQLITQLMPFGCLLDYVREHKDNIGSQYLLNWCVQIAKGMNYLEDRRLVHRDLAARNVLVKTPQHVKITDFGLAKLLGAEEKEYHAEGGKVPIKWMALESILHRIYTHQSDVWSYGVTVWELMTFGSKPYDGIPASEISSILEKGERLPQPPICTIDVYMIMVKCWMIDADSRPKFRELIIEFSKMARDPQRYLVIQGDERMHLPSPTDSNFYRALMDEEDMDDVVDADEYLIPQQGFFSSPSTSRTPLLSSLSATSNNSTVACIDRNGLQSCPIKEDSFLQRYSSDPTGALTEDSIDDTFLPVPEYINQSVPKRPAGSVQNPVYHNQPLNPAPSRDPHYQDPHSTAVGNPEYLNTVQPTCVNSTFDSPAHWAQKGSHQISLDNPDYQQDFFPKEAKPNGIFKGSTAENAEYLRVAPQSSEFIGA
Sequence of Dickkopf-related protein 1 (Homo sapiens) (O94907 whole entry, looked up): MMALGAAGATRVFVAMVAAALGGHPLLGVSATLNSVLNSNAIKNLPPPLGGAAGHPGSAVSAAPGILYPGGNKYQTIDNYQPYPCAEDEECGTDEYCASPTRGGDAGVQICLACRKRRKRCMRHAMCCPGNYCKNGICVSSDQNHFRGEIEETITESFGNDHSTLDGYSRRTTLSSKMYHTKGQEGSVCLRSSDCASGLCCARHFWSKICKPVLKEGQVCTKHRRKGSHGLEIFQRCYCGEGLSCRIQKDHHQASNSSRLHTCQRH
Sequence of Follistatin-related protein 3 (Homo sapiens) (O95633 whole entry, looked up): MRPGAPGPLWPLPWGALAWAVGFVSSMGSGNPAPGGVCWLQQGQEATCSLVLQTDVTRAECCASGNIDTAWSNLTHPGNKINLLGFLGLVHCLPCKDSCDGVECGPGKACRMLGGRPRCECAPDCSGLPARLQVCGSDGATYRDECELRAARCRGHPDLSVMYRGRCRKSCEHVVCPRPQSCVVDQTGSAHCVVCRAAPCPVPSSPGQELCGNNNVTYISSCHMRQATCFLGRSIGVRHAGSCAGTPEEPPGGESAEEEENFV
Sequence of Fibroblast growth factor 10 (Homo sapiens) (O15520 whole entry, looked up): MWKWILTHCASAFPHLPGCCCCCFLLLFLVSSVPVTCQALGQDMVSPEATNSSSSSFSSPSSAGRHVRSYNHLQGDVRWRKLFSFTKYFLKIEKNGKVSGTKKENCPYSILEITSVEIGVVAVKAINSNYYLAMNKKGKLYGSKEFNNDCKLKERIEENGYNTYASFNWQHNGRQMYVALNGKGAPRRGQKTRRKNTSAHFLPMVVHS

Regarding `CCCC1(C(=O)OC)C=C2C(=C(c3ccccc3)C(=O)C2C)CN1` (stereo not given), the composite z-score in assay [1] was -0.495; in [2], 0.717; in assay [3] it was 1.16; in assay [5], -0.157; in [6] it was -0.636; in assay [7], -0.278. Also, the composite z-score in assay [8] is -0.0458; in assay [9], -0.704; in assay [10] it was 1.44. Besides, in assay [4], the z-score was -1.14 (inactive).

In the case of `CCOC(=O)[C@H]1C/C=C/C[C@H](C(=O)OCC)C(=O)O[C@H]2[C@@H](OC)O[C@H](CO)[C@@H](OC(=O)c3ccc(Br)cc3)[C@@H]2OC1=O`, the composite z-score was -0.009 in assay [1]; -0.444 in assay [2]; 0.44 in [3]; 0.88 in [5]; -0.51 in [6]; 0.0445 in assay [7]. The composite z-score in assay [8] was 0.366; in assay [9], 0.34; in assay [10], 0.802. Moreover, the z-score in assay [4] was -1.25 (inactive).

As for `CC1CC/C=C\[C@H]2OC34C=CCN(c5ccc6ccccc6c5)C(=O)[C@H]3N(CCO)C(=O)[C@@H]4C2C(=O)O1` (stereo not given in full), the composite z-score was 1.76 in [1]; -0.122 in [2]; 0.915 in assay [3]; -0.681 in [5]; -0.844 in assay [6]; -1.13 in [7]. Further, the composite z-score was -0.391 in assay [8], -1.02 in assay [9] and 0.838 in [10]. The z-score in [4] was -0.538 (inactive).

Take `CN1C(=O)C2C=CC(C(O)C=Cc3ccc([N+](=O)[O-])cc3)N(Nc3ccccc3)C2C1=O` (stereo not given): the composite z-score in assay [1] is 0.967; in [2], 0.0403; in assay [3], -0.175; in [5] it was 0.718; in [6], 1.15; in [7] it was 0.692. For the same compound, the results for the composite z-score in assay [8], in assay [9] and in assay [10] were 1.06, 0.587 and 1.02, respectively. Further, in assay [4], the z-score is 1.21 (inactive).

Consider `COCCOC(=O)N1C(=O)[C@@]2(c3cc(C#CCCO)ccc31)[C@H](c1ccc(O)cc1)N1[C@H](c3ccccc3)[C@H](c3ccccc3)OC(=O)[C@H]1[C@@H]2C(=O)N1CCN(c2ncccn2)CC1`, for which the composite z-score in [1] is 1.71; in assay [2], -0.365; in assay [3] it was -0.0062; in assay [5], 1.11; in [6], 1.31; in [7] it was 0.36. The composite z-score in assay [8] was 0.899; in [9], 0.417; in assay [10], 1.29. Also, the z-score in assay [4] was -0.0232 (inactive).

On to `COc1cc2c(cc1O)C(c1cccs1)N(Cc1cccc(OC(F)(F)F)c1)CC2` (stereo not given), for which the composite z-score in assay [1] was 1.77; in assay [2] it was -0.293; in [3] it was 0.154; in assay [5], -0.153; in assay [6], -0.0228; in assay [7], -0.0017. In addition, the composite z-score in assay [8] was 0.105; in assay [9], -0.183; in assay [10], 1.41. The z-score in assay [4] is 0.965 (inactive).

With `C=C(CCCC)/C(=C/C[C@H](OC(C)=O)c1ccccc1OCCO)c1cnc2ccccc2c1`, the composite z-score in assay [1] is 0.593; in assay [2], -0.278; in assay [3], -0.114; in [5] it was 0.931; in assay [6] it was -0.0183; in assay [7], 0.0674. The composite z-score in [8] is 0.747; in assay [9], 0.277; in assay [10], 1.52. Also, in assay [4], the z-score was 1.81 (inactive).

As to `C=CCNC(=O)[C@@H]1[C@H]2C(=O)O[C@H](c3ccccc3)[C@H](c3ccccc3)N2[C@H](c2ccc(OCCO)cc2)[C@@]12C(=O)N(C(=O)OCCOC)c1ccc(C#CCNC(N)=O)cc12`, the composite z-score in [1] was determined as 1.43; in assay [2], 0.478; in assay [3], 0.747; in assay [5] it was 0.704; in assay [6] it was 0.549; in [7], 0.555. The figures for the composite z-score in [8], in [9] and in assay [10] were 0.898, 0.554 and 1.2, respectively. The z-score in [4] was 0.184 (inactive).

For the compound `O=C1NC(=O)C2C1C=CC(C(O)C1CC=CCC1)N2Nc1ccccn1` (stereo not given), the composite z-score in assay [1] came to 1.27; in [2], 0.228; in [3], 0.21; in assay [5] it was 0.946; in assay [6], 0.0089; in [7] it was 1.25. Moreover, the composite z-score in [8] worked out at 0.179; in assay [9] it was 1.33; in [10] it was 1.75. Besides, in assay [4], the z-score is 1.17 (inactive).

As to `COCCOC(=O)N1C(=O)[C@@]2(c3cc(C#CC4=CCCCC4)ccc31)[C@H](C(N)=O)[C@H]1C(=O)O[C@H](c3ccccc3)[C@H](c3ccccc3)N1[C@@H]2c1ccc(O)cc1`, the composite z-score in assay [1] was 1.61; in [2] it was 0.0331; in assay [3], 0.275; in assay [5], 1.15; in [6] it was 0.96; in assay [7] it was 0.586. The composite z-score came out at 0.829 in assay [8], 0.318 in assay [9] and 0.787 in [10]. In addition, the z-score in assay [4] is -1.18 (inactive).

In the case of `CN1C(=O)C2C=CC(C(O)c3c(F)cccc3Cl)N(NC(=O)OC(C)(C)C)C2C1=O` (stereo not given), the composite z-score in assay [1] was found to be 1.39; in assay [2], 0.868; in [3], 1.09; in assay [5] it was 0.458; in assay [6], 0.891; in [7], 0.307. Moreover, the composite z-score was 0.649 in assay [8], -0.438 in [9] and 0.449 in [10]. Further, in [4], the z-score was 1.7 (inactive).

On to `COCCOC(=O)N1C(=O)[C@@]2(c3cc(C#CCCO)ccc31)[C@H](c1ccc(OCCO)cc1)N1[C@H](c3ccccc3)[C@H](c3ccccc3)OC(=O)[C@H]1[C@@H]2C(N)=O`, for which the composite z-score in [1] is 0.923; in assay [2], 0.0909; in [3] it was -0.0603; in assay [5] it was 0.874; in [6], 1.3; in assay [7], 0.587. Moreover, the values for the composite z-score in assay [8], in assay [9] and in assay [10] were 0.829, 0.441 and 0.257, respectively. Besides, in assay [4], the z-score was -1.59 (inactive).

Consider `O=C1OCCC=C[C@H]2OC34C=CCN(Cn5nnc6ccccc65)C(=O)[C@H]3N(CCO)C(=O)[C@@H]4C12` (stereo not given in full), for which the composite z-score in assay [1] was 1.34; in [2], 0.362; in assay [3], 0.254; in assay [5], -1.55; in assay [6], -1.6; in [7] it was -1.77. In addition, the values for the composite z-score in assay [8], in [9] and in [10] were -1.04, -1.64 and -0.539, respectively. The z-score in [4] was -0.456 (inactive).

Take `COCCOC(=O)N1C(=O)[C@@]2(c3cc(C#Cc4ccc(OC)cc4)ccc31)[C@H](c1ccc(O)cc1)N1[C@H](c3ccccc3)[C@H](c3ccccc3)OC(=O)[C@H]1[C@@H]2C(=O)Nc1nc2ccccc2s1`: the composite z-score in assay [1] was 0.666; in assay [2], -0.037; in [3], 0.0407; in [5], 1.22; in assay [6], 1.09; in assay [7], 0.404. Further, the composite z-score in assay [8] stood at 0.899; in assay [9], 0.446; in [10] it was 0.277. Also, the z-score in assay [4] was -0.0561 (inactive).
